C diff growth: inhibitors of Clostridium difficile growth | Clostridium difficile clinical isolate growth, OD600, 24 h; stronger effect = lower value | growth activity, negative = inhibition, % at 16 µg/mL (by protocol) | 0.25% of 86,000 active | AID 1259249;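 active = mean growth activity at or below -80% and every replicate also at or below -80%; inconclusive = mean at or below -80% but some replicate above -80%; inactive = mean growth activity above -80%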
Pf Dd2 inh: inhibitors of Plasmodium falciparum Dd2 growth; P. falciparum Dd2 growth, SYBR Green, 72 h; stronger effect = lower value; activity change, % at 10 µM; 2.3% of 94,000 active; AID 1159554; in the data active = activity change below about -80%; inconclusive = no clear call, values can overlap the other calls
T cruzi growth-1: blocks T. cruzi growth in NIH3T3 culture | T. cruzi beta-gal in NIH3T3, GalScreen luminescence, 90 h | inhibition, % at 8.34 µM | 5.9% of 77,000 active;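 active = mean inhibition above about 93%, with at least 55% of replicates each passing it, limit read from the data, passing the limit was not always enough; inconclusive = only one of those two conditions holds; inactive = neither condition holds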
T cruzi growth-2: inhibitors of T. cruzi proliferation | inhibition, % at 8.35 µM | shares compounds with T cruzi growth-1 | 72% of 5,600 active | T. cruzi beta-gal in NIH3T3, GalScreen luminescence, 90 h;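 active = mean replicate inhibition above about 95% and at least 55% of replicates individually reaching it, limit read from the data; inconclusive = only one of the two criteria is met; inactive = neither criterion is met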
T cruzi growth-3: blocks T. cruzi growth in NIH3T3 host cells | 21% of 5,600 active | shares compounds with T cruzi growth-1 | AID 651740 | inhibition, % at 2.09 µM | T. cruzi beta-gal in NIH3T3, GalScreen luminescence, 90 h;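 active = mean inhibition above about 95%, with at least 55% of replicates also reaching it, limit read from the data; inconclusive = meets just one of the two conditions; inactive = meets neither condition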
NIH3T3 tox: NIH/3T3 (mouse) viability loss. shares compounds with T cruzi growth-1. 14% of 5,600 active. NIH/3T3 viability, CellTiter-Glo ATP luminescence, 90 h. cytotoxicity (signal decrease), % at 8.35 µM;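 active = mean signal decrease across replicates above about 35% based on untreated-well scatter, with enough replicates individually passing, limit read from the data; inconclusive = no rule stated though some were filed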
NIH3T3 tox 2: cytotoxicity in mouse NIH/3T3 fibroblasts | shares compounds with T cruzi growth-1 | NIH/3T3 viability, CellTiter-Glo ATP luminescence, 90 h | inhibition, % at 24.9 µM | 56% of 5,600 active | AID 651744;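 active = mean loss of cell viability signal at or above a set limit, and enough replicates individually reaching it; inconclusive = meets only the mean limit or only the replicate share; inactive = meets neither condition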
Each line names hits and unclear results; the compound was inactive in the other large screens (follow-up assays come after a bar, where shown); ! = not active in a repeat. The list is not random: actives were taken first. Their share in the collection is about 6.7%.

C[C@H](CO)N1C[C@H](C)[C@@H](CN(C)C(=O)Nc2ccccc2)Oc2ncc(-c3ccccc3)cc2C1=O	none
C[C@H]1CN([C@@H](C)CO)C(=O)c2cc(NC(=O)CCCCCC(=O)Nc3ccccc3N)ccc2O[C@@H]1CN(C)C(=O)Nc1ccc(C(F)(F)F)cc1	none (no result: T cruzi growth-1)
CO[C@H]1CN(C)C(=O)c2ccc(NC(C)=O)cc2OC[C@H](C)N(C(=O)C2CCOCC2)C[C@H]1C	none (no result: C diff growth)
O=C(C[C@H]1CC[C@@H]2[C@H](COC[C@H](O)CN2C(=O)Nc2ccc(Cl)c(Cl)c2)O1)NCc1ccc(Cl)c(Cl)c1	T cruzi growth-1 106 (no result: C diff growth) | T cruzi growth-2 96 | T cruzi growth-3 inactive | NIH3T3 tox inactive | NIH3T3 tox 2 104
CCCNC(=O)Nc1ccc2c(c1)OC[C@H](C)N(C(=O)C1CC1)C[C@@H](C)[C@H](OC)CN(C)C2=O	none (no result: C diff growth, Pf Dd2 inh)
C[C@H](CO)N1C[C@H](C)[C@@H](CN(C)S(=O)(=O)c2cn(C)cn2)Oc2cc(C#Cc3ccc(F)cc3)ccc2S1(=O)=O	T cruzi growth-1 107 | T cruzi growth-2 96 | T cruzi growth-3 inactive | NIH3T3 tox inactive | NIH3T3 tox 2 25
CO[C@H]1CN(C)C(=O)c2ccc(NC(=O)C3CC3)cc2OC[C@H](C)N(C(=O)c2ccccn2)C[C@H]1C	none (no result: C diff growth)
CCC(=O)N1CCCCN2[C@H](CO)[C@H](c3ccc(-c4ccc(F)cc4)cc3)[C@H]2C1	none
CS(=O)(=O)N1CC2(C1)[C@@H](c1ccccc1)[C@@H](CO)N2CCC(F)(F)F	none (no result: T cruzi growth-1)
C[C@@H]1CCCCO[C@@H](CN(C)S(C)(=O)=O)[C@H](C)CN([C@@H](C)CO)C(=O)c2cc(NC(=O)c3ccccc3)ccc2O1	none
COc1ccc(NC(=O)Nc2ccc3c(c2)C(=O)N([C@H](C)CO)C[C@H](C)[C@H](CN(C)S(=O)(=O)c2ccc(C)cc2)OCCCC[C@H](C)O3)cc1	none (no result: C diff growth, T cruzi growth-1)
COc1ccc(S(=O)(=O)N(C)C[C@@H]2Oc3cc(C#CC4CCCC4)ccc3S(=O)(=O)N([C@H](C)CO)C[C@@H]2C)cc1	none
C[C@H](CO)N1C[C@H](C)[C@H](CN(C)Cc2cccc(C(F)(F)F)c2)Oc2ncc(-c3ccccc3)cc2C1=O	T cruzi growth-1 118.5 | T cruzi growth-2 98.8 | T cruzi growth-3 inactive | NIH3T3 tox inactive | NIH3T3 tox 2 inactive
C[C@@H]1CN([C@H](C)CO)C(=O)CCCn2nncc2CO[C@@H]1CN(C)Cc1ccc(C(=O)O)cc1	none (no result: T cruzi growth-1)
COc1ccc(NC(=O)N2CCCCN3[C@H](CO)[C@@H](c4ccc(-c5ccccc5F)cc4)[C@H]3C2)cc1	none
Cc1noc(C)c1S(=O)(=O)Nc1ccc2c(c1)C(=O)N([C@@H](C)CO)C[C@H](C)[C@H](CN(C)S(=O)(=O)c1ccccc1)OCCCC[C@H](C)O2	none
Cc1ccc(S(=O)(=O)Nc2ccc3c(c2)C(=O)N([C@@H](C)CO)C[C@@H](C)[C@H](CN(C)S(=O)(=O)c2ccc(Cl)cc2)OCCCC[C@@H](C)O3)cc1	T cruzi growth-1 120 | T cruzi growth-2 101 | T cruzi growth-3 100 | NIH3T3 tox inactive | NIH3T3 tox 2 inactive
C[C@@H]1CN([C@@H](C)CO)C(=O)c2cc(NS(=O)(=O)c3ccc(Cl)cc3)ccc2O[C@@H](C)CCCCO[C@H]1CN(C)Cc1ccc(C(F)(F)F)cc1	T cruzi growth-1 inconclusive | T cruzi growth-2 inactive | T cruzi growth-3 113 | NIH3T3 tox 104 | NIH3T3 tox 2 106
CO[C@@H]1CN(C)C(=O)c2cc(NC(=O)c3ccc(F)cc3)ccc2OC[C@@H](C)N(C(=O)c2ccc(F)cc2)C[C@@H]1C	none (no result: C diff growth)
C[C@@H]1CN([C@@H](C)CO)S(=O)(=O)c2ccc(-c3cccc(C#N)c3)cc2O[C@@H]1CN(C)C(=O)c1ccc(F)cc1	T cruzi growth-1 109! | T cruzi growth-2 97 | T cruzi growth-3 inactive | NIH3T3 tox inconclusive | NIH3T3 tox 2 73
C[C@@H]1CCCCO[C@@H](CN(C)Cc2ccccc2)[C@H](C)CN([C@H](C)CO)C(=O)c2cc(NC(=O)NC3CCCCC3)ccc2O1	T cruzi growth-1 inconclusive | T cruzi growth-2 107 | T cruzi growth-3 inactive | NIH3T3 tox inactive | NIH3T3 tox 2 100
CCCN1C[C@H](C)[C@H](OC)CN(C)C(=O)c2ccc(NC(=O)c3cccc(F)c3)cc2OC[C@H]1C	none (no result: C diff growth)
COc1cccc(C#Cc2ccc3c(c2)O[C@H](CN(C)C(C)=O)[C@H](C)CN([C@@H](C)CO)S3(=O)=O)c1	none
